Data reported in PubChem BioAssay.
Activity calls are given as the source filed them.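 The calls were made as follows, unless noted: active = inhibition of the reporter signal at or above 50%; inactive = inhibition below 50%.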

Columns and labels:
[1] = inhibitors of TNFa-induced NFkB p65 translocation, primary screen, imaging, HUVEC, MLSMR starter and 10KST1 sets (AID 438;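 active = inhibition above 20% together with a positive visual image hit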;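 also: compound added about 3h40 before a 20 min TNFalpha stimulation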;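 as to inhibition: signal is the nuclear over cytoplasmic p65 intensity ratio per well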); conditions: HUVEC TNFa-induced p65 nuclear translocation; cell count: measured here: nuclei count (cytotoxicity indicator), at 2.08 µM; inhibition: at 2 µM, stronger effect = higher value, 0% TNFa-plus-vehicle, 100% no-TNFa wells
[2] = reduction of polyQ htt aggregates in cells – imaging, exon1htt(103Q)mCFP cells, high-content imaging, primary screen (AID 483;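 active = visual image review flags a hit and inhibition of aggregation exceeds 20%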;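 also: compound exposure lasted 3 days before fixation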;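 as to nuclei count: percent of the per-plate median nuclei count of sample wells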); conditions: exon1htt(103Q)mCFP cell line, aggregate imaging, at 2 µM; inhibition of aggregation: stronger effect = higher value; nuclei count: measured here: cell count, toxicity
[3] = endothelial E-selectin expression blockers – imaging, HUVEC, immunofluorescence, MLSMR starter and 10KST1 sets, primary screen (AID 487;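 active = visually confirmed hit in the image check and inhibition above 20%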;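 as to inhibition: signal is fraction of cell area covered by stained E-selectin grains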;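 as to nuclei count: 100% = median nuclei count of all wells on the same plate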); conditions: HUVEC TNFalpha-induced E-selectin immunofluorescence imaging, at 2 µM; inhibition: stronger effect = higher value; nuclei count: measured here: cell number, toxicity
[4] = molecular target: Voltage-gated potassium channel subunit beta-2 (Rattus norvegicus) (UniProt P62483); assay: inhibitors of rat Kvbeta2 reductase activity – biochemical, NADPH fluorescence, primary screen (AID 622;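 active = fluorescence slope higher than the sample average by over 3 SD, cut at about -0.22 in these data, passing the limit was not always enough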;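 also: slope of raw intensity against log time taken from 70 to 1610 s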); conditions: recombinant KvBeta, 4-cyanobenzaldehyde reduction, at 10 µM, stronger effect = higher value
[5] = molecular target: Voltage-gated potassium channel subunit beta-2 (Rattus norvegicus) (UniProt P62483); assay: enhancers of rat Kvbeta2 NADPH turnover – biochemical, NADPH fluorescence, primary screen (AID 623;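 active = NADPH fluorescence slope more negative than the mean of all samples by about 3 SD, 99.7% confidence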;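 also: fluorescence intensity change per second fitted from 20 to 320 s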); conditions: Recombinant KvBeta, NADPH fluorescence decrease slope, 10 min; at 10 µM; stronger effect = lower value
[6] = molecular target: Alpha-2C adrenergic receptor (Homo sapiens) (UniProt P18825); assay: compounds altering alpha2C-coupled GIRK flux – cell-based, HEK293 alpha2C/GIRK1/2, thallium flux, primary screen (AID 624;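 active = fluorescence slope after compound addition differing from the mean of all screened samples at 99.7% confidence, in either direction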;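 also: slope of fluorescence ratio to pre-addition baseline per second over 15 to 24 s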); conditions: thallium flux BTC fluorescence, at 10 µM, actives lie on both sides
[7] = blockers of RIG-like receptor reporter activation – cell-based, Sendai virus stimulus, luciferase, 10K MLSCN set, TLR/RLR signaling modifier project, primary screen (AID 602276;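 active = inhibition at or above 50% at 10 µM; inactive = inhibition below 50%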;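 also: firefly luciferase from ISG56 promoter only with Renilla not read in this screen; 0% = Sendai virus plus DMSO and 100% = medium plus DMSO without virus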); conditions: HEK293 RL24 IRF3 luciferase reporter, at 10 µM, stronger effect = higher value
[8] = TLR3 IRF3 reporter activation blockers – cell-based, poly I:C stimulus, luciferase, 10K MLSCN set, primary screen (AID 602277); conditions: HEK293-TLR3 RL24 IRF3 luciferase reporter, at 10 µM, stronger effect = higher value

Voltage-gated potassium channel subunit beta-2 (Rattus norvegicus), sequence (P62483 whole entry, looked up): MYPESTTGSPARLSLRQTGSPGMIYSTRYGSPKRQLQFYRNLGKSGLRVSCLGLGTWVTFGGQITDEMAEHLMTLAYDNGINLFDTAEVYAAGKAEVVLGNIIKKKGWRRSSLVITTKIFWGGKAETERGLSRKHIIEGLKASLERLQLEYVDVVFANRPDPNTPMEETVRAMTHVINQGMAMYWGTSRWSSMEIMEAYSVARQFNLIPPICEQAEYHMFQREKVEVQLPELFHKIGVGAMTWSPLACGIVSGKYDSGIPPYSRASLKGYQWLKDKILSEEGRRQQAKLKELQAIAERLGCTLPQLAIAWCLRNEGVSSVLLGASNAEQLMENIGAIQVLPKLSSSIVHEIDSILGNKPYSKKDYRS
Alpha-2C adrenergic receptor (Homo sapiens), sequence (P18825 whole entry, looked up): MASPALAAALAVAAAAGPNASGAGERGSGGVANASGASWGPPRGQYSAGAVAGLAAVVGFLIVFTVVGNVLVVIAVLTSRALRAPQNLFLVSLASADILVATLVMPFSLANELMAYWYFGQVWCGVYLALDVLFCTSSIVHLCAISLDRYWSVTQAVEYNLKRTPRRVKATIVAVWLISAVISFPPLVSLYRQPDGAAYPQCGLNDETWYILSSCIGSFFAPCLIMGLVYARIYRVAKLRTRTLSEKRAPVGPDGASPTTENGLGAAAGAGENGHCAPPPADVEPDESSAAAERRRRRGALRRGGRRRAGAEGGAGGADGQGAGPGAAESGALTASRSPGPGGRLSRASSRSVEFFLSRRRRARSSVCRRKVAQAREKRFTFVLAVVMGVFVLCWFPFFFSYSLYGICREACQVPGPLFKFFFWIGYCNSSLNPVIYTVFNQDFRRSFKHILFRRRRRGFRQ

Row | Structure (SMILES) | cell count [1] | inhibition [1] | inhibition of aggregation [2] | nuclei count [2] [%] | inhibition [3] | nuclei count [3] [%] | fluorescence slope [4] | NADPH fluorescence slope [5] | slope [6] | inhibition [7] | inhibition [8]
1 | CCCCN(CCCC)CCn1cnc2c([nH]c3ccc(OC)cc32)c1=O | 569 | -7.1% (inactive) | 0.2% (inactive) | 85.8 | -65.8% (inactive) | 105 | -0.536 (inactive) | -1.1e-05 (inactive) | 0.00685 (inactive) | 4.54% (inactive) | 30.7% (inactive)
2 | CCOc1ccc(N(CC(=O)NC2CCCCC2)S(=O)(=O)c2c(C)noc2C)cc1 | 710 | -2.8% (inactive) | 33.7% (inactive) | 117 | -52.9% (inactive) | 112 | -0.616 (inactive) | -2.8e-05 (inactive) | 0.00737 (inactive) | -0.99% (inactive) | 17.1% (inactive)
3 | Cc1cccc(NC(=O)CSc2nnc(-c3cc(C)n(-c4ccccc4)c3C)o2)c1C | 590 | -16.6% (inactive) | -14.8% (inactive) | 48 | -27.3% (inactive) | 111 | -0.6 (inactive) | -1.4e-05 (inactive) | 0.00877 (inactive) | 5.08% (inactive) | 52.9% (active)
4 | CCOC(=O)C1CCCN(c2c(Nc3ccc(C)c(C)c3)c(=O)c2=O)C1 (stereo not given) | 613 | 9% (inactive) | 2.3% (inactive) | 104 | -103% (inactive) | 131 | -0.539 (inactive) | 6.2e-06 (inactive) | 0.00607 (inactive) | -6.09% (inactive) | 32.9% (inactive)
5 | CCn1c(=S)ccc2ccc(OC)cc21 | 296 | 5.3% (inactive) | -4.2% (inactive) | 77.6 | -13.4% (inactive) | 120 | -0.599 (inactive) | -9.6e-06 (inactive) | 0.0055 (inactive) | -6.3% (inactive) | 29% (inactive)
6 | N#Cc1ccccc1Cn1c(=O)n(Cc2ccc(C(=O)NCc3ccco3)cc2)c(=O)c2ccccc21 | 689 | -11.4% (inactive) | -4.5% (inactive) | 83.9 | -47.4% (inactive) | 92.1 | -0.5 (inactive) | 2e-05 (inactive) | 0.00719 (inactive) | 1.35% (inactive) | -0.0219% (inactive)
7 | COc1ccc(-n2ncc3c(=O)n(CC(=O)OCc4ccccc4)cnc32)cc1 | 506 | 5.2% (inactive) | -19.6% (inactive) | 94.6 | -26% (inactive) | 101 | -0.377 (inactive) | -4.4e-05 (inactive) | 0.00543 (inactive) | -0.623% (inactive) | 3.88% (inactive)
8 | COc1cc(OC)c(-c2nn3c(C4CCCCC4)nnc3s2)cc1OC | 573 | 7.2% (inactive) | 1.8% (inactive) | 109 | -115% (inactive) | 126 | -0.412 (inactive) | -5.9e-05 (inactive) | 0.00604 (inactive) | 12.8% (inactive) | 16.9% (inactive)
9 | Cc1ccc(S(=O)(=O)Cn2nnnc2CN(Cc2ccco2)CC2CCCO2)cc1 (stereo not given) | 380 | -1% (inactive) | 2.3% (inactive) | 99.8 | -58.1% (inactive) | 69.6 | -0.588 (inactive) | -4.2e-05 (inactive) | 0.00299 (inactive) | -5.71% (inactive) | 0.385% (inactive)
10 | CCOC(=O)N1CCC(NC(=O)c2cc3c(=O)n(C)c4ccccc4c3n2C)CC1 | 701 | -2.8% (inactive) | 4.2% (inactive) | 140 | -50.1% (inactive) | 112 | -0.416 (inactive) | -6.5e-05 (inactive) | 0.00503 (inactive) | 4.95% (inactive) | 28.7% (inactive)
11 | Cc1ccc(Cn2c(CN3CCOCC3)nc3c2c(=O)n(C)c(=O)n3C)cc1 | 332 | 19.7% (inactive) | 16.7% (inactive) | 104 | -3.6% (inactive) | 104 | -0.48 (inactive) | -4.2e-05 (inactive) | 0.00599 (inactive) | 2.2% (inactive) | 26.6% (inactive)
12 | COc1ccc(C(=O)CN2C3=NCCCN3c3ccccc32)cc1OC | 335 | -3.1% (inactive) | -14.2% (inactive) | 76.5 | 22.7% (inactive) | 93.6 | -0.475 (inactive) | -4.1e-05 (inactive) | 0.00312 (inactive) | 10.4% (inactive) | 28.8% (inactive)
13 | O=S(=O)(Cc1ccccc1)N1CCCCCC1 | 451 | 5.2% (inactive) | -1% (inactive) | 91 | -42.3% (inactive) | 103 | -0.497 (inactive) | -5.8e-05 (inactive) | 0.00613 (inactive) | -4.29% (inactive) | 4.76% (inactive)
14 | Cc1c(NC(=O)c2ccc(Br)o2)c(=O)n(-c2ccccc2)n1C | 366 | -5.9% (inactive) | -13.4% (inactive) | 114 | -74% (inactive) | 129 | -0.436 (inactive) | -2.6e-05 (inactive) | 0.00344 (inactive) | 9.74% (inactive) | 34.3% (inactive)
15 | COc1ccc(N=c2scc(-c3ccc(S(=O)(=O)N4CCOCC4)cc3)n2CCCO)cc1 | 974 | -6.1% (inactive) | 23% (inactive) | 99.9 | -218% (inactive) | 136 | -0.319 (inactive) | -2.9e-05 (inactive) | 0.00558 (inactive) | 41.4% (inactive) | -19.4% (inactive)
16 | O=C(CSc1nnc(Cn2c(=O)sc3ccccc32)n1-c1ccccc1)NCC1CCCO1 (stereo not given) | 525 | -6.2% (inactive) | 1.1% (inactive) | 106 | -19.9% (inactive) | 116 | -0.583 (inactive) | -2.3e-05 (inactive) | 0.00648 (inactive) | 12% (inactive) | 37.7% (inactive)
17 | COc1ccc(C(=O)Cn2nnc(-c3cccs3)n2)cc1 | 368 | -7% (inactive) | 27.6% (inactive) | 89.5 | -0.6% (inactive) | 100 | -0.407 (inactive) | -4.9e-05 (inactive) | 0.00512 (inactive) | -2.35% (inactive) | -30.5% (inactive)
18 | CCn1cc(C(=O)O)c(=O)c2cc(F)c(N3CCN(C(=O)Nc4ccccc4)CC3)cc21 | 676 | -14% (inactive) | 27.3% (inactive) | 68.8 | -42.9% (inactive) | 101 | -0.498 (inactive) | -8.3e-06 (inactive) | 0.00493 (inactive) | 8.6% (inactive) | 10.7% (inactive)
19 | O=C1c2ccccc2C(Nc2ccc3c(c2)OCCO3)N1Cc1ccc2c(c1)OCO2 (stereo not given) | 597 | 3.4% (inactive) | -2.8% (inactive) | 102 | -14.2% (inactive) | 106 | -0.553 (inactive) | -5e-05 (inactive) | 0.00464 (inactive) | 3.99% (inactive) | 50.1% (active)
20 | O=c1[nH]c(/C(=N\O)c2ccccc2)no1 | 462 | 2% (inactive) | -5% (inactive) | 109 | -11.8% (inactive) | 111 | -0.421 (inactive) | -0.000106 (inactive) | 0.00496 (inactive) | 7.11% (inactive) | 24.8% (inactive)
21 | CC(C)Cn1c(CN(Cc2ccccc2)Cc2ccccc2)nc2c1c(=O)n(C)c(=O)n2C | 567 | -1% (inactive) | 1.4% (inactive) | 124 | -12.8% (inactive) | 117 | -0.518 (inactive) | -1.8e-05 (inactive) | 0.00724 (inactive) | 9.97% (inactive) | 12.9% (inactive)
22 | COc1ccccc1OCCCn1c(=O)oc2ccccc21 | 219 | 3.7% (inactive) | 3.2% (inactive) | 91.4 | -46.5% (inactive) | 94.4 | -0.506 (inactive) | -4.3e-05 (inactive) | 0.00513 (inactive) | -13.6% (inactive) | -42.9% (inactive)
23 | COCCSc1nnc(NC(=O)Cc2ccccc2OC)s1 | 660 | -15.1% (inactive) | 5.4% (inactive) | 94.2 | -30.7% (inactive) | 103 | -0.411 (inactive) | -5.1e-05 (inactive) | 0.00483 (inactive) | 16.6% (inactive) | 25.8% (inactive)
24 | Oc1cccc(C=NCc2ccccc2)c1O | 332 | -2.5% (inactive) | 15.5% (inactive) | 102 | -100% (inactive) | 130 | -0.46 (inactive) | -4e-05 (inactive) | 0.00215 (inactive) | 10.5% (inactive) | 41.8% (inactive)
25 | CCOc1cc(S(=O)(=O)NCc2ccc3c(c2)OCO3)ccc1F | 266 | 1.8% (inactive) | -4.1% (inactive) | 98.6 | -32.5% (inactive) | 103 | -0.407 (inactive) | -3.8e-05 (inactive) | 0.00471 (inactive) | 15.3% (inactive) | 9.83% (inactive)
